Screening results (PubChem BioAssay)
Only some compounds are listed: those with a hit (about 19% of all), similar ones and a draw of the others.
HT1080 IDH1KD tx: HT-1080 IDH1 knockdown cell toxicity (counter line); 360,000 tested, 2% active; Potency, µM (doses to about 46.1 µM), inactives show top-dose activity, negative = toxicity, actives largely listed as cytotoxic; HT-1080 IDH1 knockdown viability, ATP luminescence, 48 h; AID 686971;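 also: 0% = DMSO wells and -100% = cell-free medium wells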
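Assay cells: HT-1080 with IDH1 knockdown, 750 per well, RPMI/5% FBS. Exposure: 48 h at 37 °C following 2 h pre-incubation. Read: CellTiter-Glo luminescence; fitted concentration-response, curve class assigned.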
DT40 TDP1 no CPT: qHTS for Inhibitors of human tyrosyl-DNA phosphodiesterase 1 (TDP1): qHTS in cells in absence of CPT | DT40 Tdp1-/- hTDP1 cells, no CPT, ATP luminescence, 48 h | Potency, µM (titrated, usually from 46.2 µM), without a hit: at the top dose activity change, negative = growth inhibition, most hits filed as inhibitors | 420,000 tested, 15% active; also: nearly all actives have a fitted effect of over 55% in size
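Compound effects on proliferation are scored in DT40 Tdp1-/-;hTDP1 cells in the absence of CPT. ATP levels (CellTiter-Glo luminescence) are recorded after a ≥48 hr, 37 °C incubation.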
KB-3-1 tox: kills parental KB-3-1 adenocarcinoma cells; KB-3-1 viability, CellTiter-Glo ATP luminescence, 72 h; Potency, µM (highest dose often 46.1 µM), usual class: cytotoxic; 400,000 tested, 1.4% active; also: nearly all actives have a fitted effect of over 60% in size
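Luminescent ATP read-out (CellTiter-Glo) measures survival of drug-naive KB-3-1 cells after 72 h compound exposure at 37 °C. Titration series was screened from lowest to highest concentration, with DMSO vehicle plates as background controls.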
KB-V1 MDR tox: KB-V1 MDR subline cytotoxicity; Potency, µM (series often up to 46.1 µM), hits mostly cytotoxic; KB-V1 MDR cells viability, CellTiter-Glo, 72 h; 400,000 tested, 3.4% active; also: nearly all actives have a fitted effect of over 60% in size
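qHTS viability screen in drug-selected KB-V1 MDR cells: 72 h compound treatment at 37 degrees C, ATP luminescence end point.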
TDP1 cell CPT: DT40-hTDP1 cell growth loss with CPT | 420,000 tested, 12% active | AID 686979 | chicken DT40 Tdp1-/-;hTDP1 cells + 20 nM CPT, ATP luminescence, 48 h | Potency, µM (doses to about 46.2 µM), for the others: at the top dose activity change, negative = growth inhibition, actives largely listed as inhibitors; also: nearly all actives have a fitted effect of over 55% in size
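Chicken DT40 Tdp1-/- cells complemented with human TDP1, 400 cells/well, exposed to compounds plus 20 nM camptothecin for at least 48 h at 37 C; viability read as ATP content by CellTiter-Glo luminescence.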
HT1080-NT tox: kills 2HG-producing HT-1080-NT fibrosarcoma cells | 360,000 tested, 1.6% active | Potency, µM (series often up to 46.1 µM), inactives show at the highest dose activity, negative = less viability, actives largely listed as cytotoxic | HT-1080-NT fibrosarcoma viability, CellTiter-Glo ATP luminescence, 48 h;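 also: NT is the 2HG producing partner of a matched IDH1 knockdown line; 0% = DMSO-treated cells and -100% = media-only wells without cells; nearly all actives have a fitted effect of over 55% in size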
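HT-1080-NT fibrosarcoma cells (2HG-overproducing), 750 cells/well in RPMI with 5% FBS, dosed after 2 h and incubated 48 h at 37C. CellTiter-Glo luminescence normalized to DMSO and no-cell wells; concentration-response curves fitted and classed.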
* marks the source's active call; other numbers are inactive results; [ ] = remark or other dose. Calls follow the shape of the dose curve; as a rule, active = well fitted curve in the direction sought with a large enough effect; inconclusive = small, poorly fitted or top-dose-only effect, or another doubt; inactive = no such curve, though single readings can be large; an effect the other way counts as inactive or inconclusive. Unless noted, % is scaled to controls: 0 for no effect and ±100 for the full control effect; potency is read from the fitted curve at half-maximal effect.

`Cc1cc(C)cc(Nc2nc(-c3ccc(S(=O)(=O)N4CCCC4)cc3)cs2)c1` gave HT1080 IDH1KD tx inconclusive, DT40 TDP1 no CPT 7.31µM*, KB-3-1 tox 4.61µM*, KB-V1 MDR tox inconclusive, TDP1 cell CPT 8.2µM* and HT1080-NT tox inconclusive.
`Cc1onc(-c2ccccc2Cl)c1C(=O)NCc1ccc(F)cc1` gave HT1080 IDH1KD tx 4.8%, DT40 TDP1 no CPT inconclusive, KB-3-1 tox inactive, KB-V1 MDR tox inactive, TDP1 cell CPT -4.4% and HT1080-NT tox 6.4%.
For COc1ccc(NC(=O)C[C@H]2C(=O)N(Cc3ccccc3)C[C@@H]2CSC)cc1 the results were HT1080 IDH1KD tx -7.8%, DT40 TDP1 no CPT inconclusive, KB-3-1 tox inactive, KB-V1 MDR tox inconclusive, TDP1 cell CPT inconclusive and HT1080-NT tox 1.1%.
Screening O=C1c2[nH]nc(-c3ccccc3O)c2C(c2ccccc2F)N1Cc1ccco1 (stereo not given) returned HT1080 IDH1KD tx -4.6%, DT40 TDP1 no CPT inconclusive, KB-3-1 tox inactive, KB-V1 MDR tox inactive, TDP1 cell CPT inconclusive and HT1080-NT tox -22.5%.
Screening CCOC(=O)C1(C)CCCCN1C(=O)c1ccco1 (stereo not given) returned HT1080 IDH1KD tx 22.4%, DT40 TDP1 no CPT -2.2%, KB-3-1 tox inactive, KB-V1 MDR tox inactive, TDP1 cell CPT -7.2% and HT1080-NT tox 26.7%.
Screening CCOC(=O)N1CCC(NC(=O)c2cnn(-c3ccc(OC)cc3)c2C2CCN(C(=O)OC(C)(C)C)CC2)CC1 returned DT40 TDP1 no CPT inconclusive, KB-3-1 tox inactive, KB-V1 MDR tox inactive and TDP1 cell CPT 18.4µM*.
For O=C(CNC(=O)N1CC(=O)Nc2ccccc21)Nc1nccs1 the results were HT1080 IDH1KD tx 10.6%, DT40 TDP1 no CPT 11.8%, KB-3-1 tox inactive, KB-V1 MDR tox inactive, TDP1 cell CPT -0.7% and HT1080-NT tox 5.4%.
Screening CCN(CC(=O)Nc1ccccc1C(F)(F)F)C(=O)c1cccc(N2C(=O)CCC2=O)c1 returned HT1080 IDH1KD tx 10.1%, DT40 TDP1 no CPT -13.2%, KB-3-1 tox inactive, KB-V1 MDR tox inactive, TDP1 cell CPT 1.5% and HT1080-NT tox 7.8%.
`CC(O)(c1cccnc1)c1nc(-c2ccc(S(C)(=O)=O)cc2)cs1` (stereo not given) gave HT1080 IDH1KD tx 22.2%, DT40 TDP1 no CPT -2.8%, KB-3-1 tox inactive, KB-V1 MDR tox inactive, TDP1 cell CPT -19.8% and HT1080-NT tox 18.1%.
For COc1ccc2c(c1)C/C(=C\c1ccc(N(C)C)cc1)C2=O the results were DT40 TDP1 no CPT inconclusive, KB-3-1 tox inactive, KB-V1 MDR tox inactive and TDP1 cell CPT inconclusive.
COc1ccc(S(=O)(=O)N(C(C)=O)c2ccc(OC(C)=O)c3ccccc23)cc1[N+](=O)[O-] was read as HT1080 IDH1KD tx inconclusive, DT40 TDP1 no CPT 3.66µM*, KB-3-1 tox inconclusive, KB-V1 MDR tox inconclusive, TDP1 cell CPT 3.26µM* and HT1080-NT tox 20.6µM*.
COc1cc(C(F)(F)F)c(C(=O)N(C)Cc2cc(Cl)cc(Cl)c2)cn1 was read as HT1080 IDH1KD tx -8.0%, DT40 TDP1 no CPT 14.6µM*, KB-3-1 tox inactive, KB-V1 MDR tox inconclusive, TDP1 cell CPT inconclusive and HT1080-NT tox 11.2%.
Cc1c(C(=O)NN2CCOCC2)nn(-c2ccc(Cl)cc2Cl)c1-c1ccc(I)cc1 was read as DT40 TDP1 no CPT 0.9% and TDP1 cell CPT -3.8%.
NS(=O)(=O)c1ccc(Cl)cc1[N+](=O)[O-] was read as HT1080 IDH1KD tx -5.7%, DT40 TDP1 no CPT inconclusive, KB-3-1 tox inactive, KB-V1 MDR tox inactive, TDP1 cell CPT -23.3% and HT1080-NT tox 1.2%.
`O=C(Cn1cc([N+](=O)[O-])ccc1=O)NCC1COc2ccccc2O1` (stereo not given) gave HT1080 IDH1KD tx 1.0%, DT40 TDP1 no CPT inconclusive, KB-3-1 tox inactive, KB-V1 MDR tox inactive, TDP1 cell CPT -5.1% and HT1080-NT tox -0.7%.
COc1ccc(C(C)=O)cc1COc1nc(C)nc2ccccc12 was read as HT1080 IDH1KD tx 3.8%, DT40 TDP1 no CPT -20.9%, KB-3-1 tox inactive, KB-V1 MDR tox inactive, TDP1 cell CPT -1.0% and HT1080-NT tox 3.2%.
For Cc1ccc(C)c(N2CCN(C(=O)Cn3c(=O)[nH]c4ccsc4c3=O)CC2)c1 the results were HT1080 IDH1KD tx -1.4%, DT40 TDP1 no CPT -23.7%, KB-3-1 tox inactive, KB-V1 MDR tox 20.6µM*, TDP1 cell CPT -9.8% and HT1080-NT tox 0.9%.
For CCNc1ncc2nc(-c3ccc(Cl)cc3)c(=O)n(-c3ccccc3)c2n1 the results were DT40 TDP1 no CPT -7.5% and TDP1 cell CPT -3.5%.
`COC(=O)c1[nH]c(C)c(/C(O)=C2\C(=O)C(=O)N(CCN(C)C)C2c2cccs2)c1C` (stereo not given) gave HT1080 IDH1KD tx 0.8%, DT40 TDP1 no CPT 2.4%, KB-3-1 tox inactive, KB-V1 MDR tox inactive, TDP1 cell CPT -10.0% and HT1080-NT tox -2.7%.
Clc1ccccc1-c1nc2nc3ccccc3nc2n1-c1ccc2c(c1)OCO2 was read as HT1080 IDH1KD tx 0.0%, DT40 TDP1 no CPT 23.1µM*, KB-3-1 tox inactive, KB-V1 MDR tox 9.2µM*, TDP1 cell CPT inconclusive and HT1080-NT tox 3.6%.
Screening O=C(NC1CCCC1)c1cnn2c(C(F)(F)F)cc(-c3ccco3)nc12 returned HT1080 IDH1KD tx inconclusive, DT40 TDP1 no CPT inconclusive, KB-3-1 tox inactive, KB-V1 MDR tox 5.17µM*, TDP1 cell CPT -29.3% and HT1080-NT tox 3.0%.
`Cc1ccccc1Cn1ccc(NC(=O)c2cc3ncc(Br)cn3n2)n1` gave HT1080 IDH1KD tx 11.0%, DT40 TDP1 no CPT 2.6%, KB-3-1 tox inactive, KB-V1 MDR tox inactive, TDP1 cell CPT 7.1% and HT1080-NT tox 13.4%.
For COc1ccc(C(=O)c2[nH]c(N)c(C(=O)NCCc3c[nH]c4ccccc34)c2-c2c(F)cccc2Cl)cc1 the results were HT1080 IDH1KD tx -6.7%, DT40 TDP1 no CPT 14.6µM*, KB-3-1 tox inactive, KB-V1 MDR tox inactive, TDP1 cell CPT 16.4µM* and HT1080-NT tox -8.7%.
For CCc1cccc(C)c1NC(=O)COCc1cc(-c2ccc3c(c2)OCO3)on1 the results were DT40 TDP1 no CPT inconclusive, KB-3-1 tox inconclusive, KB-V1 MDR tox inactive and TDP1 cell CPT 23.1µM*.
